Values joined by “and” are separate entries in the source; they are usually repeats but may differ in a detail not shown here. Equal values may be shown once. Records with an inconclusive call do not appear. Active and inactive are the calls of the source. Unless noted, the rule behind the calls is not given here. Non-standard residues stand in square brackets, D forms with d. Residues, ends and D or L forms follow the SMILES beside them. *: point of attachment. Sta = CC(C)C[C@H](N)[C@@H](O)CC(=O)O; Isovaleryl = CC(C)CC(=O)*

The values below come from PubChem BioAssay (NCATS).

A short description of the first assay: qHTS Assay for Identifying Gametocytocidal Compounds (AID 743244; active = well fitted curve in the direction sought with a large enough effect; an effect the other way counts as inactive or inconclusive; note: potency is the fitted concentration of half-maximal effect;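 for max response: % is set by controls: 0 for no effect and ±100 for the full control effect; actives lower the fluorescent signal which means gametocytes are killed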). Particulars: P. falciparum 3D7 stage III-V gametocytes, alamarBlue, 72 h; max response: stronger effect = lower value. In a few lines:
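Stage III–V gametocytes of P. falciparum 3D7 were seeded at 20,000 cells/well onto pre-dispensed compounds. After 72 h, 37 °C, 5% CO2, alamarBlue was added for another 24 h.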
Background: Quantitative high-throughput screening tests each substance at several concentrations.
In the case of `CC(S)C(=O)NCC(=O)O` (centres undefined), the max response was -4.83% (inactive).

For the compound `COc1cc(C(C)=O)ccc1OCCCN1CCC(c2noc3cc(F)ccc23)CC1`, the max response was 6.32% (inactive).

On to `CCOc1cc(CC(=O)N[C@@H](CC(C)C)c2ccccc2N2CCCCC2)ccc1C(=O)O`, for which the max response was 1.56% (inactive).

In the case of `CN(C)c1ccc(O)c2c1C[C@H]1C[C@H]3[C@H](N(C)C)C(=O)C(C(N)=O)=C(O)[C@@]3(O)C(=O)C1=C2O`, the max response was -5.16% (inactive) and -5.04% (inactive).

As to `CC[C@]1(O)C[C@H]2CN(CCc3c([nH]c4ccccc34)[C@@](C(=O)OC)(c3cc4c(cc3OC)N(C=O)[C@H]3[C@@](O)(C(=O)OC)[C@H](OC(C)=O)[C@]5(CC)C=CCN6CC[C@]43[C@@H]65)C2)C1`, the max response is 24.7% (inactive).

With `CC1=C(C)C(=O)C(C(CCCCCC(=O)O)c2ccccc2)=C(C)C1=O` (centres undefined), the max response was -7.88% (inactive).

As for `Clc1ccc(C(Cn2ccnc2)OCc2ccsc2Cl)c(Cl)c1` (centres undefined), the Potency was 6.31 µM (active).

Take `c1cnc2cc3c(cc2n1)C1CNCC3C1`: the max response was -11.9% (inactive).

For the compound `COC1=C(OC)C(=O)C(CCCCCCCCCCO)=C(C)C1=O`, the max response was -5.2% (inactive).

For the compound `CCCCc1ccc2nc(NC(=O)OC)[nH]c2c1`, the max response was 5.64% (inactive).

Turning to `O=C(NC(Cc1cc(=O)[nH]c2ccccc12)C(=O)O)c1ccc(Cl)cc1` (centres undefined), the max response is 22.1% (inactive).

With `CCCOc1ccc2nc(NC(=O)OC)[nH]c2c1`, the max response was -3.98% (inactive).

Turning to `COC(=O)C1=C(C)NC(C)=C(C(=O)OC(C)C)C1c1cccc2nonc12` (centres undefined), the max response is 3.5% (inactive).

With `CC(C)[C@H](N)C(=O)OCCOCn1cnc2c(=O)[nH]c(N)nc21`, the max response is 18.3% (inactive).

Turning to `CC(C)c1nc(CN(C)C(=O)N[C@H](C(=O)N[C@@H](Cc2ccccc2)C[C@H](O)[C@H](Cc2ccccc2)NC(=O)OCc2cncs2)C(C)C)cs1`, the max response was -4.83% (inactive).

Consider `N=C(N)c1ccc2cc(OC(=O)c3ccc(N=C(N)N)cc3)ccc2c1`, for which the max response is 6.62% (inactive).

Regarding `Cc1ncc([N+](=O)[O-])n1CC(C)O` (centres undefined), the max response is 9.98% (inactive).

`CC(C)(S)[C@@H](N)C(=O)O`: the max response was 21.3% (inactive).

In the case of `CC1(C)CCC(C)(C)c2cc(NC(=O)c3ccc(C(=O)O)cc3)ccc21`, the max response was 7.33% (inactive).

On to `O=C(NCCO[N+](=O)[O-])c1cccnc1`, for which the max response was -6.52% (inactive).

A short description of another assay: qHTS profiling for inhibitors of Plasmodium falciparum (3D7) proliferation (AID 743322).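 Note: infected erythrocytes exposed to compound for 72 h before lysis; 100% = DMSO vehicle wells and 0% = 0.29 µM artemisinin.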 Conditions: P. falciparum 3D7 proliferation; at 28.7 µM (top of the series) unless noted. In a few lines:
(§1)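 Erythrocytes infected with P. falciparum (0.3% parasitemia, 2.5% hematocrit) incubated with compounds 72 h at 37 C, 5% CO2. Lysis with saponin/Triton buffer containing SYBR Green I, overnight at room temperature in the dark; DNA fluorescence (485/535 nm) normalised to 0.29 uM artemisinin and DMSO.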
Consider `CCCCN(CCCC)CCC(O)c1cc2c(Cl)cc(Cl)cc2c2cc(C(F)(F)F)ccc12` (centres undefined), for which the remaining parasite growth % (stronger effect = lower value) was -0.286% [at 9.63 µM].

For `COc1cc2c(N3CCN(C(=O)Nc4ccc(OC(C)C)cc4)CC3)ncnc2cc1OCCCN1CCCCC1`, the remaining parasite growth % (stronger effect = lower value) was -0.248%.

Regarding `Cc1nc(Nc2ncc(C(=O)Nc3c(C)cccc3Cl)s2)cc(N2CCN(CCO)CC2)n1`, the remaining parasite growth % (stronger effect = lower value) was found to be 71.9%.

Turning to `Cc1cc(C2CCCCC2)n(O)c(=O)c1`, the remaining parasite growth % (stronger effect = lower value) is -0.4%.

A further assay in a line: qHTS profiling for inhibitors of Plasmodium falciparum (DD2) proliferation (AID 743323). Particulars: lower = more inhibition; at 28.7 µM (top of the series) unless noted. The method, boiled down: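 SYBR Green fluorescence (ex 485, em 535 nm) of lysed cultures gives parasite DNA content; wells normalized to artemisinin (0.29 uM) and DMSO controls. Infected red cells: 0.3% parasitemia, 2.5% hematocrit, 72 h, 37 C.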
As for `CCCCN(CCCC)CCC(O)c1cc2c(Cl)cc(Cl)cc2c2cc(C(F)(F)F)ccc12` (centres undefined), the activity, percent of control came to 0.468% [at 9.63 µM].

In turn, `COc1cc2c(N3CCN(C(=O)Nc4ccc(OC(C)C)cc4)CC3)ncnc2cc1OCCCN1CCCCC1` showed an activity, percent of control of 3.98%.

As for `Cc1nc(Nc2ncc(C(=O)Nc3c(C)cccc3Cl)s2)cc(N2CCN(CCO)CC2)n1`, the activity, percent of control turned out to be 71.4%.

The compound `Cc1cc(C2CCCCC2)n(O)c(=O)c1` showed an activity, percent of control of 0.27%.

The next assay in a line: qHTS profiling for inhibitors of Plasmodium falciparum (HB3) proliferation (AID 743324; active = well fitted curve in the direction sought with a large enough effect; an effect the other way counts as inactive or inconclusive;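 note: 100% = DMSO vehicle wells and 0% = artemisinin-treated control wells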). Particulars: Plasmodium falciparum HB3 blood-stage proliferation; at 28.7 µM (top of the series) unless noted. The method, boiled down:
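P. falciparum HB3 grown in erythrocytes (0.3% parasitemia, 2.5% hematocrit final) with compound for 72 h at 37 C, 5% CO2. Parasite DNA detected by SYBR Green after saponin/triton lysis overnight; normalized to 0.29 uM artemisinin and DMSO.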
`CCCCN(CCCC)CCC(O)c1cc2c(Cl)cc(Cl)cc2c2cc(C(F)(F)F)ccc12` (centres undefined): the remaining proliferation (% of control), lower = more inhibition is 0.576% [at 9.63 µM].

In the case of `Cc1nc(Nc2ncc(C(=O)Nc3c(C)cccc3Cl)s2)cc(N2CCN(CCO)CC2)n1`, the remaining proliferation (% of control), lower = more inhibition came to 34.2%.

`Cc1cc(C2CCCCC2)n(O)c(=O)c1`: the remaining proliferation (% of control), lower = more inhibition was -0.0898%.

A further assay in a line: qHTS profiling of the MIPE4 collection as inhibitors of Plasmodium falciparum (3D7) proliferation (AID 743344).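 Note: scaled between DMSO vehicle wells and 0.29 µM artemisinin as full inhibition.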 Conditions: P. falciparum 3D7 in erythrocytes, SYBR Green DNA fluorescence, 72 h; at 28.5 µM (top of the series) unless noted. In a few lines:
as §1
Compound `CC(S)C(=O)NCC(=O)O` (centres undefined) returned a parasite growth, % of DMSO control of 95.6%.

In turn, `COc1cc(C(C)=O)ccc1OCCCN1CCC(c2noc3cc(F)ccc23)CC1` displayed a parasite growth, % of DMSO control of 29.6%.

The compound `CCOc1cc(CC(=O)N[C@@H](CC(C)C)c2ccccc2N2CCCCC2)ccc1C(=O)O` gave a parasite growth, % of DMSO control of 83.8%.

In turn, `CN(C)[C@@H](CCOc1cccc2ccccc12)c1ccccc1` displayed a parasite growth, % of DMSO control of 18.8%.

`CN(C)c1ccc(O)c2c1C[C@H]1C[C@H]3[C@H](N(C)C)C(=O)C(C(N)=O)=C(O)[C@@]3(O)C(=O)C1=C2O` registered a parasite growth, % of DMSO control of 6.29%.

With `CC[C@]1(O)C[C@H]2CN(CCc3c([nH]c4ccccc34)[C@@](C(=O)OC)(c3cc4c(cc3OC)N(C=O)[C@H]3[C@@](O)(C(=O)OC)[C@H](OC(C)=O)[C@]5(CC)C=CCN6CC[C@]43[C@@H]65)C2)C1`, the parasite growth, % of DMSO control is 19.3%.

For `CC1=C(C)C(=O)C(C(CCCCCC(=O)O)c2ccccc2)=C(C)C1=O` (centres undefined), the parasite growth, % of DMSO control was 50.6%.

The compound `Clc1ccc(C(Cn2ccnc2)OCc2ccsc2Cl)c(Cl)c1` (centres undefined) came in with a parasite growth, % of DMSO control of 4.99%.

The compound `c1cnc2cc3c(cc2n1)C1CNCC3C1` had a parasite growth, % of DMSO control of 94.7%.

For `Clc1ccc2c(N3CCN(CCCN4CCN(c5ccnc6cc(Cl)ccc56)CC4)CC3)ccnc2c1`, the parasite growth, % of DMSO control was 18.8% [at 9.64 µM].

In the case of `Clc1ccc(C(Cn2ccnc2)OCc2c(Cl)cccc2Cl)c(Cl)c1` (centres undefined), the parasite growth, % of DMSO control turned out to be 4.82%.

As to `COC1=C(OC)C(=O)C(CCCCCCCCCCO)=C(C)C1=O`, the parasite growth, % of DMSO control came to 61.7%.

The compound `C[C@]12CCC(=O)C=C1CC[C@@H]1[C@H]2[C@@H](O)C[C@@]2(C)[C@H]1CC[C@]2(O)C(=O)CO` yielded a parasite growth, % of DMSO control of 76.9%.

With `CCCCc1ccc2nc(NC(=O)OC)[nH]c2c1`, the parasite growth, % of DMSO control came out at 49.5%.

`CN1CCC(=C2c3ccccc3CCc3sccc32)CC1` yielded a parasite growth, % of DMSO control of 8.53%.

The compound `O=C(NC(Cc1cc(=O)[nH]c2ccccc12)C(=O)O)c1ccc(Cl)cc1` (centres undefined) registered a parasite growth, % of DMSO control of 88.9%.

In turn, `COCCCN1CCC(NC(=O)c2cc(Cl)c(N)c3c2OCC3)CC1` registered a parasite growth, % of DMSO control of 28.3%.

In turn, `O=C(CS(=O)Cc1ccco1)NCC=CCOc1cc(CN2CCCCC2)ccn1` (centres undefined) had a parasite growth, % of DMSO control of 78%.

In the case of `CCCOc1ccc2nc(NC(=O)OC)[nH]c2c1`, the parasite growth, % of DMSO control stood at 82.7%.

Compound `COC(=O)C1=C(C)NC(C)=C(C(=O)OC(C)C)C1c1cccc2nonc12` (centres undefined) displayed a parasite growth, % of DMSO control of 51.5%.

Turning to `CC(C)[C@H](N)C(=O)OCCOCn1cnc2c(=O)[nH]c(N)nc21`, the parasite growth, % of DMSO control worked out at 102%.

`C[C@H](Cn1cnc2c(N)ncnc21)OCP(=O)(O)O` had a parasite growth, % of DMSO control of 171%.

Turning to `CC(C)c1nc(CN(C)C(=O)N[C@H](C(=O)N[C@@H](Cc2ccccc2)C[C@H](O)[C@H](Cc2ccccc2)NC(=O)OCc2cncs2)C(C)C)cs1`, the parasite growth, % of DMSO control is 20.4%.

Turning to `CCN(CC)CCOc1ccc(Cc2ccccc2)cc1`, the parasite growth, % of DMSO control was 58.8%.

For `Cc1cc(Cl)ccc1OCCCC(=O)NO`, the parasite growth, % of DMSO control is 34.3%.

In turn, `N=C(N)c1ccc2cc(OC(=O)c3ccc(N=C(N)N)cc3)ccc2c1` gave a parasite growth, % of DMSO control of 6.93%.

Compound `COc1cc2c(N3CCN(C(=O)Nc4ccc(OC(C)C)cc4)CC3)ncnc2cc1OCCCN1CCCCC1` had a parasite growth, % of DMSO control of 4.84%.

`CCCCCCCCOc1ccccc1C(=O)Nc1ccc(C(=O)OCC[N+](C)(CC)CC)cc1` displayed a parasite growth, % of DMSO control of 9.2%.

With `Cc1ncc([N+](=O)[O-])n1CC(C)O` (centres undefined), the parasite growth, % of DMSO control worked out at 94.7%.

`CN(C)C(=O)[C@H](O)[C@H](Cc1ccccc1)NC(=O)c1cc2cc(Cl)ccc2[nH]1` displayed a parasite growth, % of DMSO control of 6.18%.

Turning to `CNC[C@@H](O)[C@@H](O)[C@H](O)[C@H](O)CO`, the parasite growth, % of DMSO control is 65.8%.

Consider `Cc1nc(Nc2ncc(C(=O)Nc3c(C)cccc3Cl)s2)cc(N2CCN(CCO)CC2)n1`, for which the parasite growth, % of DMSO control was determined as 13.5%.

Turning to `CC(C)(S)[C@@H](N)C(=O)O`, the parasite growth, % of DMSO control is 106%.

Regarding `Cc1cc(C2CCCCC2)n(O)c(=O)c1`, the parasite growth, % of DMSO control amounted to 6.27%.

`CC(C)CC(=O)N[C@H](C(=O)N[C@H](C(=O)N[C@@H](CC(C)C)[C@@H](O)CC(=O)N[C@@H](C)C(=O)N[C@@H](CC(C)C)[C@@H](O)CC(=O)O)C(C)C)C(C)C` (Isovaleryl-VV[Sta]A[Sta]-OH) had a parasite growth, % of DMSO control of 59.4%.

For the compound `CC1(C)CCC(C)(C)c2cc(NC(=O)c3ccc(C(=O)O)cc3)ccc21`, the parasite growth, % of DMSO control is 23.1%.

The compound `O=C(NCCO[N+](=O)[O-])c1cccnc1` yielded a parasite growth, % of DMSO control of 102%.

Compound `Clc1ccc(C(Cn2ccnc2)OCc2ccc(Sc3ccccc3)cc2)c(Cl)c1` (centres undefined) registered a parasite growth, % of DMSO control of 5.64%.
